Screen size: about 2,800 compounds; fewer than 10 were called active. The call rests on the fitted dose curve; in most records, active means well fitted curve in the direction sought with a large enough effect; inconclusive means small, poorly fitted or top-dose-only effect, or another doubt; inactive means no such curve, though single readings can be large or run the other way. These entries were drawn from the full list.
biological target: Metallo-beta-lactamase type 2 (Klebsiella pneumoniae) (UniProt C7C422); experiment: qHTS to identify inhibitors of the New Delhi Metallo-beta-lactamase (NDM): Meropenem screen against the machine-based learning selections.; details: Purified NDM-1, meropenem hydrolysis, absorbance 300 nm; series mostly up to 38.4 µM
Excerpt: Assay Submitter (PI): James Inglese Ph.D., Patricia Dranchak Ph.D., Mahesh Aitha Ph.D. Assay Development and Screening Technology Laboratory (ADST) National Center for Advancing Translational Sciences (NCATS), Rockville, MD National Institute of Health (NIH), Bethesda, Maryland The metallo-beta-lactamases (MBL) are a main antibiotic resistance mechanism evolved by bacteria. There is an urgent clinical need for MBL inhibitors to mitigate this growing threat. To support a machine-based learning study, qHTS has been used to experimentally test inhibitors identified by prediction tools.
PROTOCOL TABLE (as described by Inglese et al., 2007) SEQUENCE No. (e.g., 1, 2, 3, etc.); […] (e.g., enzyme, Incubation, Reagent, etc.); VALUE; DESCRIPTION Primary Screen 1; NDM-1; 4 uL of 3 nM enzyme [2 nM final] in 50 mM HEPES (pH 7.0), 1 uM […], 0.01% Tween20; Use BioRaptr to dispense into two sets of Aurora black, clear bottom high base 1536-well plates 2; Compounds; 23 nL; Use Pin Tool (Wako) to transfer DMSO control and library compounds in DMSO 3; Incubate; >30 min 4a; Reagent; 2 uL of 50 uM nitrocefin [16.7 uM final] to one set of assay plates 4b; Reagent; 2 uL of 150 uM meropenem [50 uM final] to second set of assay plates 5a; Incubate; 15 min 5b; Incubate; 30 min 6a; Detector; Absorbance at 485 nm (bandwidth = 5 nm, 25 flashes/well) on Tecan Infinity 6b; Detector; Absorbance at 300 nm (bandwidth = 5 nm, 25 flashes/well) on Tecan Infinity NOTES (numbers refer to sequence above) 1; Column 1 of each plate received assay buffer without enzyme and columns 2-48 received enzyme for a final assay concentration of 2 nM. 2; Control plate contained DMSO in columns 1, 2, 3, and 4. 3; Compound interaction with enzyme. 4; Nitrocefin and meropenem substrates were prepared in the same assay buffer as step 1 for a final assay concentration of 16.7 uM and 50 uM, respectively, and added to all wells across respective sets of assay plates. 5; Default reader settings were applied for absorbance read at 485 nm (nitrocefin) or 300 nm (meropenem), bandwidth = 5 nm, 25 flashes/well. References: Inglese J, Shamu CE, Guy RK. 2007. Reporting data from high-throughput screening of small-molecule libraries. Nat Chem Biol. doi:10.1038/nchembio0807-438 Yasgar A, Shinn P, Jadhav A, Auld D, Michael S, Zheng W, Austin CP, Inglese J, Simeonov A. 2008. Compound Management for Quantitative High-Throughput Screening. J Lab Autom 13:79 - 89. doi:10.1016/j.jala.2007.12.004

Chain of Metallo-beta-lactamase type 2 (Klebsiella pneumoniae) (C7C422 whole entry, looked up): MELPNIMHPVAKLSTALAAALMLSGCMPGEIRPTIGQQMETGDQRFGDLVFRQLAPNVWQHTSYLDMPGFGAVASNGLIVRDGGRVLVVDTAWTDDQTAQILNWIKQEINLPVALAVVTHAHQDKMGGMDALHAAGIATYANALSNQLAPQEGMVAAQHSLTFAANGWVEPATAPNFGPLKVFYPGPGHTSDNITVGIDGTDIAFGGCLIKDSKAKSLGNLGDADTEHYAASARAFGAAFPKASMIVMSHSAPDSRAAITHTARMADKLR

outcome, inactive:
C[C@@H](NS(=O)(=O)c1ccccc1)c1onc(-c2cccnc2)c1C(=O)O
C#CCN(C)CC[C@@H]1CC[C@H](O)[C@@H](C(=O)N(C)Cc2ccccc2)O1
COCc1cc(C[C@@H]2CC[C@H](O)[C@@H](CNC(=O)C(C)(C)C)O2)no1
O=C(NC[C@H]1Cn2c(-c3ccccc3)cnc2CO1)C1CCOCC1
O=C(NCc1ccccc1)O[C@H]1COCCN(c2nc3ccccc3o2)C1
O=C(Cc1ccccc1)Nc1ccc([C@@H](O)[C@H]2COCC(=O)N2CC2CC2)cc1
CC[C@@]1(C(=O)O)C[C@H](C(=O)NC(CO)CO)[C@H](c2ccc(OC)cc2)N1C
O=C(CN1CC2CC(C1)[C@H]1CCCC(=O)N1C2)NCc1cc(F)ccc1F (stereo partly specified)
NCCn1cc(C(=O)NCC(O)c2ccccc2C(F)(F)F)nn1 (stereo unspecified)
C[C@@H](NC(=O)c1cccs1)c1onc(-c2ccc(F)cc2)c1C(=O)O
O=[N+]([O-])c1cccc(-c2noc([C@@H]3C[C@@H](O)CN3Cc3ccccc3)n2)c1
CC(C)c1noc(-c2cccn3c(CNC(=O)c4cccc5[nH]ccc45)nnc23)n1
CN(C)c1nccnc1OC1CCN(C(=O)CCCc2ccccc2)C1 (stereo unspecified)
Cc1cc(C(=O)NCCc2csc(-c3cccnc3)n2)cc(S(N)(=O)=O)c1C
CC1(C)[C@H](Cc2cc(CCO)on2)C[C@@H]1N(S(C)(=O)=O)S(C)(=O)=O
CC(C)CCN1CCNC(=O)C1CC(=O)N(Cc1nccs1)C1CC1 (stereo unspecified)
Cn1c(CN2CCOCC2)nnc1C1CCN(c2ncccc2C#N)CC1
CCCCNC(=O)c1cccc(CN2C(=O)CC(c3ccccc3C)C(C(=O)OCC)=C2C)c1 (stereo unspecified)
Cn1cnc2cc(-c3ccc(CO)cc3)cc(C(=O)NCc3cccnc3)c21
Cc1cc(F)ccc1OC1CN(Cc2ccc(F)cc2)C1
COc1ccc(-c2noc([C@@H]3Cc4nc[nH]c4CN3Cc3ccc(NC(C)=O)cc3)n2)cc1
CC1(C)C[C@H](NC(=O)c2ccccc2)[C@@]2(CCC(=O)NCCN3CCOCC3)CC[C@](C)(O)C[C@@H]12
CC(C)(C)c1ccc(C(=O)Nc2nc3c(s2)C[C@@H]2[C@](C)(CO)[C@H](O)CC[C@@]2(C)[C@@H]3CC(=O)NC2CC2)cc1
O=C(COc1ccccc1Cl)N1CCCC(O)(CN2CCCC2)C1 (stereo unspecified)
COCC(=O)NC[C@@H]1C=C(C)[C@H](CC(=O)Nc2ccccn2)C[C@H]1C(C)C
Cc1cnccc1N1CCCN(C(=O)c2cccc(C3CCCNC3)c2)CC1 (stereo unspecified)
COC(=O)[C@@H]1Cc2ncn(C)c2CN1C(=O)c1ccc(-c2ccccc2)cc1
NC(=O)[C@H](Cc1cccs1)NC(=O)C1=C[C@@H](NC(=O)c2ccc(F)c(Cl)c2)[C@@H](O)[C@H](O)C1
COc1ccc(CN2CCNc3cc(Nc4cccnc4)ncc3C2)cc1O
CN1C[C@H](NCc2cccc(Cl)c2)CCC[C@@H](C(=O)NC2CC2)CC1=O
COc1ccc(CCC(=O)N2CCC(N3CC4CC(C3)[C@H]3CCCC(=O)N3C4)CC2)cc1 (stereo partly specified)
COC[C@H]1CCCN1C(=O)C[C@@H]1O[C@H](CNS(C)(=O)=O)[C@@H](O)[C@H]1O
CN[C@@H](CO)C(=O)NCc1nc(-c2cccc(F)c2)c(-c2ccccn2)[nH]1
COc1ccc(-c2nc3ccncc3[nH]2)cc1
CC(=O)N1CCC(N[C@H]2CC(C)(C)[C@@H]3C[C@@](C)(O)CC[C@]23CCC(=O)NCCN2CCOCC2)CC1
CC(O)CNS(=O)(=O)c1cccc(C(=O)Nc2cccc3c2CCC3)c1 (stereo unspecified)
COCCN1C(=O)CCc2cc(NC(=O)c3ccc(C)c(C)c3)ccc21
OC[C@H]1CCN(c2ccnc3c(C(F)(F)F)cccc23)C[C@H]1O
CC1CCN([C@@H]2[C@H](O)[C@H](CO)O[C@@H]2CNC(=O)c2ccccc2)CC1
CC(=O)N1CCC(N2C[C@@H]3OCC(=O)N[C@@H]3C2)CC1
NC(=O)c1cccc(-c2n[nH]c3c2CC(=O)N(CC2CCOCC2)C3)c1
O=c1c2nc(-c3cccc(O)c3)ccc2ncn1Cc1ccccn1
Cc1cc(C(=O)N[C@H]2[C@H](O)[C@H](O)C[C@@H]2c2cccnc2)no1
COc1ccc(F)c(CN2CCCC(O)(CN(C)Cc3cc(C)on3)C2=O)c1 (stereo unspecified)
O=C(Nc1cccnc1)c1ccnc(-c2nnc3ccc(Nc4ccccc4)nn23)c1
CCc1nc2c(c(-c3ccc(Cl)cc3)n1)CCN(Cc1ccc(F)cc1)CC2
COCc1cn(C[C@H]2C[C@@H](NCc3nccs3)[C@H](O)[C@@H]2O)nn1
NC(=O)[C@H](Cc1cccs1)NC(=O)C1=C[C@@H](NC(=O)NC2CCCCC2)[C@@H](O)[C@H](O)C1
CC(C)C1CN(C(=O)c2ccccc2-c2ncc[nH]2)CCC(=O)N1CC1CC1 (stereo unspecified)
COC(=O)[C@H]1CN(C(C)=O)CCN1C(C)=O
O=C(Cc1csc(-c2ccccc2)n1)N[C@H](c1ccccn1)C1CC(O)C1 (stereo partly specified)
Cc1cn(CC(=O)NC2CCOC3(CCOCC3)C2)c(=O)[nH]c1=O (stereo unspecified)
O=C1CN(C(=O)[C@H]2CN(Cc3ccccc3)C[C@H]2C(=O)O)CCN1
Cc1noc(C2CC3(CCN(C(=O)C4CCC4)CC3)CN2C)n1 (stereo unspecified)
Cc1ncsc1CCC(=O)N[C@@H]1CCOC[C@H]1OCC(=O)O
Cc1cc2c(cc1C(=O)N[C@H](c1ccccn1)C1CC(O)C1)OCCO2 (stereo partly specified)
Cc1ccn2c(C(=O)N3CCCC(c4[nH]ncc4-c4ccccc4)C3)nnc2n1 (stereo unspecified)
c1cncc(Nc2cc3c(cn2)CN(Cc2ccsc2)CCN3)c1
CC[C@@]1(O)CCN(C(=O)c2cccc(CCC(C)(C)O)c2)C[C@H]1O
O=C(c1ccoc1)N1CCCC(CCc2ccc(F)c(F)c2)C1 (stereo unspecified)
Cc1cc(C)c(CNC(=O)c2nc(-c3cccc(O)c3)cc3[nH]ccc23)c(=O)[nH]1

From PubChem BioAssay AID1794842 (National Center for Advancing Translational Sciences (NCATS), 2023)
